Bioassay records as filed in PubChem.
This is a sample that favours compounds with a hit; in the whole collection about 1.2% have one here.
PglD DTNB: PglD (C. jejuni) enzyme inhibition; purified PglD enzyme, DTNB colorimetric CoA detection; inhibition, % at 12.5 µM; 360,000 compounds, 0.098% hits; AID 602405; in the data active means inhibition above about 16%, passing the limit was not always enough
NSD2 inh: NSD2 (human) methyltransferase inhibition; O96028; NSD2 peptide methylation, AlphaScreen, 120 min; inhibition, % at 12.5 µM; 310,000 compounds, 0.54% hits; AID 743445; in the data active means inhibition above about 50%
Target sequence (O96028 whole entry, looked up): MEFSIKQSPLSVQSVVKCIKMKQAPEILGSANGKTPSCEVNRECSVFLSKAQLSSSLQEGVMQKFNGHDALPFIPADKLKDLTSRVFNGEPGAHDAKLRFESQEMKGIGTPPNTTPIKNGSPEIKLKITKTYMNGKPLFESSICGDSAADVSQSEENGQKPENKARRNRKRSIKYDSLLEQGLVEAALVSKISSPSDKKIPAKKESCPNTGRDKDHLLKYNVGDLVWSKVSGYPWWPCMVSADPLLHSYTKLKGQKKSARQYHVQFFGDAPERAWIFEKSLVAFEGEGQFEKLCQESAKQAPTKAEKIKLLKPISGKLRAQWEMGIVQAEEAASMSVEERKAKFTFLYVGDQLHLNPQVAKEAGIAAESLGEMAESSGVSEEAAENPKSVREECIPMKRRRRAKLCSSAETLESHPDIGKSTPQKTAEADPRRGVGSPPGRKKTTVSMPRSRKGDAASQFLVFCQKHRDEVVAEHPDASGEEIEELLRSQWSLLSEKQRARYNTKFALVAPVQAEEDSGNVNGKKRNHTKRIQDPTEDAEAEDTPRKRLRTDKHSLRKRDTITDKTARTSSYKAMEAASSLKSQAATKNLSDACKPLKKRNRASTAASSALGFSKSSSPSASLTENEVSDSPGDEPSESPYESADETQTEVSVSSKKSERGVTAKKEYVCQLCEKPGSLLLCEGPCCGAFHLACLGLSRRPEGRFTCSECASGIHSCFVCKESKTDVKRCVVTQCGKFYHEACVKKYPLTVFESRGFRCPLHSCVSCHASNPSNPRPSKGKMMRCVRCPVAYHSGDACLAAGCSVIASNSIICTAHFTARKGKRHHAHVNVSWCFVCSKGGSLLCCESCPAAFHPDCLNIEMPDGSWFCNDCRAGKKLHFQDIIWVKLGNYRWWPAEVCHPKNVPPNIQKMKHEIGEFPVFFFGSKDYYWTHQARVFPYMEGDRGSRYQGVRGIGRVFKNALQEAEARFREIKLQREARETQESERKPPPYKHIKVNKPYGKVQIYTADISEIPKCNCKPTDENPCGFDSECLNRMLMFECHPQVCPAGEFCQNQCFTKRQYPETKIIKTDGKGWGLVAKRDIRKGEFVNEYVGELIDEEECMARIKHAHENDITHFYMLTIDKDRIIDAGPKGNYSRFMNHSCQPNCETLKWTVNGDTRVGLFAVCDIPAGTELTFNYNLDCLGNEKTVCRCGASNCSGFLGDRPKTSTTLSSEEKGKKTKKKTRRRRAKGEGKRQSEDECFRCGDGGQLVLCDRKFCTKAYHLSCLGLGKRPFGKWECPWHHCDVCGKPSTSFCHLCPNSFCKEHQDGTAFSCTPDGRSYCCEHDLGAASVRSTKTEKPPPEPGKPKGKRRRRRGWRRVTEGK
Statin myotox sup: suppression of simvastatin myotoxicity | C2C12 myotubes + simvastatin, ATP luminescence, 48 h; scaled: DMSO 0, geranylgeraniol control 100 | rescue of ATP level, % at 7.49 µM | 330,000 compounds, 0.78% hits;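 active means mean ATP rescue above about 67%, or every replicate alone reaching that limit, limit read from the data, passing the limit was not always enough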;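 further: myotubes were challenged with 10 µM simvastatin during compound exposure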
miR122 inh: blocks miR-122 activity in Huh7 sensor cells. activation (reporter increase), % at 12.5 µM. Huh7 miR-122 Renilla luciferase sensor, 48 h; neutral wells = 0, positive control = 100. 340,000 compounds, 0.3% hits;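 active means mean replicate activation score at least 90 and every replicate individually at or above 90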;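 further: higher luciferase means less miR-122 activity so hits act as miR-122 inhibitors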
Of the large screens only hits and unclear results are named; the others gave an inactive call.

O=S1(=O)N=CN(Cc2cccc(F)c2)c2ccccc21	miR122 inh 157 (no result: Statin myotox sup)
C[C@@H]1CN([C@@H](C)CO)C(=O)Cc2cc(NS(=O)(=O)c3ccc(F)cc3)ccc2O[C@@H]1CN(C)Cc1ccc(-c2ccccc2)cc1	none (no result: PglD DTNB, NSD2 inh)
CCN(CC)c1nc(C#N)cc(-c2ccc(OC)cc2)n1	Statin myotox sup 109
COc1ccc(N2C(=O)CSC23C(=O)Nc2ccccc23)cc1 (configuration not stated)	Statin myotox sup 109.6 (no result: NSD2 inh)
O=C(c1ccccc1)c1nn(-c2ccccc2)c(=O)cc1C(F)(F)F	none
CCOc1cccc(CNc2ccc(O)cc2)c1OCc1ccccc1Cl	Statin myotox sup 108
O=S(=O)(c1ccccc1C(F)(F)F)N1CCN(S(=O)(=O)c2ccccc2C(F)(F)F)CC1	Statin myotox sup 113
CN(c1ccc(C(=O)NCc2ccco2)cc1)S(C)(=O)=O	Statin myotox sup 107
CN(C)C(=O)C[C@H]1CC[C@@H]2[C@H](COC[C@@H](O)CN2C(=O)C2CC2)O1	none (no result: NSD2 inh)
CNC[C@@H]1OCCCC[C@H](C)Oc2ccc(NC(=O)Nc3cccc4ccccc34)cc2C(=O)N([C@@H](C)CO)C[C@H]1C	none (no result: PglD DTNB, NSD2 inh)
C=CCn1c(-c2csc(-c3ccc(Cl)cc3)n2)n[nH]c1=S	none (no result: PglD DTNB, Statin myotox sup)
COc1ccc(CN(C)C[C@H]2Oc3ccc(NS(=O)(=O)c4ccc(F)cc4)cc3CC(=O)N([C@@H](C)CO)C[C@@H]2C)cc1	Statin myotox sup 67 (no result: NSD2 inh)
COc1ccc(/C=C2/C(=O)N(c3ccccc3)N=C2C)cc1	none (no result: Statin myotox sup)
COc1cc(S(=O)(=O)N2CCN(C(=O)c3ccccc3F)CC2)c(OC)cc1NC(C)=O	Statin myotox sup 102
COc1ccc(S(=O)(=O)Nc2ccc(CC#N)cc2)cc1	miR122 inh 164
Cn1cnnc1SCC(=O)N1CCC(Cc2ccccc2)CC1	Statin myotox sup 99
C[C@H]1CN([C@@H](C)CO)C(=O)Cc2cc(NS(C)(=O)=O)ccc2O[C@H]1CN(C)C(=O)Nc1ccc2c(c1)OCO2	none (no result: NSD2 inh)
C[C@H]1CN([C@@H](C)CO)C(=O)c2cccc(NC(=O)c3ccc(-c4nccs4)cc3)c2O[C@@H]1CN(C)C	PglD DTNB 21 (no result: NSD2 inh)
COC(=O)C[C@H]1CC[C@H]2[C@@H](COc3ccc(NC(=O)c4cc(F)cc(F)c4)cc3C(=O)N2C)O1	none (no result: NSD2 inh)
COc1ccc(OC)c(S(=O)(=O)Nc2ccc(C(C)=O)cc2)c1	miR122 inh 99.6
C[C@H]1CN([C@@H](C)CO)C(=O)Cc2cc(NC(=O)Cc3cn(C)c4ccccc34)ccc2O[C@H]1CN(C)Cc1ccc(Cl)c(Cl)c1	none (no result: NSD2 inh)
COc1cc(C(=O)Nc2cccc(-c3nc4ccccc4o3)c2C)cc(OC)c1OC	Statin myotox sup 97.5 (no result: PglD DTNB)
C[C@H](CO)N1C[C@H](C)[C@H](CN(C)C(=O)C2CCCCC2)Oc2ncc(C#Cc3ccccc3F)cc2C1=O	none (no result: NSD2 inh)
C[C@H](CO)N1C[C@H](C)[C@@H](CN(C)Cc2ccccc2)Oc2ccc(NS(=O)(=O)c3ccc(Cl)cc3)cc2CC1=O	none (no result: NSD2 inh)
COC(=O)c1c(C)oc2ccc(NS(=O)(=O)c3cc(OC)ccc3OC)cc12	Statin myotox sup 121.5
CCS(=O)(=O)N1CCCC(C(=O)NCCc2ccc(OC)c(OC)c2)C1 (configuration not stated)	Statin myotox sup 127
CCCCNS(=O)(=O)c1ccc2nc(-c3cccnc3)cc(C(=O)NC3CCCC3)c2c1	miR122 inh 97 (no result: PglD DTNB)
CCN(Cc1ccccc1)C(=O)c1[nH]c2ccc(OC)cc2c1C	miR122 inh 125 (no result: NSD2 inh)
C=CCSc1nc2nc(C)cc(C)n2n1	none
COCC#Cc1cnc2c(c1)C(=O)N([C@H](C)CO)C[C@@H](C)[C@H](CN(C)Cc1ccc3c(c1)OCO3)O2	none (no result: NSD2 inh)
Cc1cc(S(=O)(=O)N(Cc2ccccc2F)C2CC2)ccc1-n1cnnn1	miR122 inh 143 (no result: PglD DTNB)
CC1CC(C)CN(C(=O)c2ccc(NC(=O)c3ccc(=O)[nH]c3)cc2)C1 (configuration not stated)	none (no result: PglD DTNB, NSD2 inh)
O=C(CCN1CCCCC1)NCC[C@@H]1CC[C@H](NC(=O)C2CCCC2)[C@@H](CO)O1	none (no result: NSD2 inh, miR122 inh)
C[C@H](NC(=O)C[C@H]1C[C@H]2c3cc(NS(C)(=O)=O)ccc3O[C@H]2[C@H](CO)O1)c1ccccc1	none (no result: NSD2 inh)
Cc1ccc(-n2sc3ccccc3c2=O)cc1S(=O)(=O)N1CCCCC1	PglD DTNB 22 (no result: NSD2 inh)
CN1CCN(C(c2ccccc2)c2nnnn2Cc2ccccc2)CC1 (configuration not stated)	Statin myotox sup 141
O=C(Nc1ccc(S(=O)(=O)NCCc2ccccc2)cc1)c1ccco1	miR122 inh 364.6 (no result: PglD DTNB)
CC(=O)Nc1cc(-c2nn(C)c(=O)c3ccccc23)ccc1N1CCOCC1	Statin myotox sup 106
